FBPA coupling cs – coupling enzyme interference in Giardia aldolase counter-screen. coupling enzyme system counterscreen, AmpLite Red fluorescence. activity change, negative = inhibition, % at 58.2 µM, hits read low. actives 0.67% (n = 290,000). AID 2472; in the data active = activity change below about -30%
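Activity here indicates interference with the coupling reaction, not aldolase inhibition. Compounds at 57.5 uM final met coupling enzymes for 10 min at RT; substrate and AmpLite Red detection followed, with a 525/598 nm fluorescence read after 20 min.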
Sfp inh – blocks B. subtilis Sfp PPTase activity; Q9F4F7; Biochemical Sfp PPTase activity, qHTS; Potency, µM, without a hit: largest response in the series, negative = inhibition, usual class: inhibitors; actives 3.5% (n = 310,000);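 note: the enzyme is Sfp with the accession as filed and its product quenches rhodamine fluorescence; potency is the fitted concentration of half-maximal effect; 0% = enzyme reaction without inhibitor and -100% = no enzyme wells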
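Reaction rates are the 30-min fluorescence difference (ex 525, em 598 nm) in wells containing 15 nM Sfp, 5 uM rhodamine-CoA and 12.5 uM BHQ-2-YbbR at pH 7.6 with 10 mM MgCl2.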
Tau fluor cs – counter-screen for tau fibril formation inhibitors; tau K18 P301L Alexa594 fluorescence, heparin fibrillization; Potency, µM (series often up to 57.7 µM), for inactives: at the highest dose activity change, negative = decrease; actives 0.93% (n = 280,000); note: potency is the fitted concentration of half-maximal effect; nearly all actives have a fitted effect of over 55% in size
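Human K18 P301L tau (15 uM unlabeled plus 0.24 uM Alexa 594-labeled, final) in 100 mM sodium acetate pH 7 was mixed with compound and 20 uM heparin and incubated 6 hr at 37 C.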
Tau FP inhib – blocks human tau fibril formation measured by polarization; actives 0.39% (n = 280,000); K18 P301L tau heparin fibrillization, Alexa594 FP, 6 h; P10636; Potency, µM (doses to about 57.7 µM), without a hit: at the highest dose activity, negative = inhibition, hits mostly inhibitors; note: potency is the fitted concentration of half-maximal effect; nearly all actives have a fitted effect of over 55% in size
Target sequence (P10636 561-689 P618L limits assumed): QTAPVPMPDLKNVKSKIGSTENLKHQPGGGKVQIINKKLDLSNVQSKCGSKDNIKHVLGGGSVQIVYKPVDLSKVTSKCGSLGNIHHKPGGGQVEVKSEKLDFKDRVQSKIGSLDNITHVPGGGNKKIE
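Steps: dispense K18 P301L tau (15 uM plus 0.24 uM Alexa 594 tracer, final) in pH 7 sodium acetate; add compound; add heparin (20 uM final); incubate 6 hr, 37 C; add ThT (30 uM final); after 1 hr ambient, read FP.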
G9a inh – G9a (human) methyltransferase inhibition | actives 8.8% (n = 350,000) | AID 504332 | Q96KQ7 | G9a H3K9 monomethylation, AlphaScreen, 2 h | Potency, µM (highest dose often 102 µM), without a hit: at the highest dose activity, negative = inhibition, hits mostly inhibitors; note: potency is the fitted concentration of half-maximal effect; nearly all actives have a fitted effect of over 75% in size
Target sequence (Q96KQ7 913-1193 limits assumed): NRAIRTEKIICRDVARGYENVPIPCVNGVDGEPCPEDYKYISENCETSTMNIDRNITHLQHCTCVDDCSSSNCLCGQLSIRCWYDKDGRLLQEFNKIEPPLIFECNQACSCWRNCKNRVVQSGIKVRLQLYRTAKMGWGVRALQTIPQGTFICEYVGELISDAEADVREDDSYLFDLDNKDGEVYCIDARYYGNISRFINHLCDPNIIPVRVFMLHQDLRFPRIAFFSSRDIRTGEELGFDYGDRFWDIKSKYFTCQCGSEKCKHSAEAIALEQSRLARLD
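G9a (20 nM) was preincubated 15 min with compound, then reacted 2 h at room temperature with 500 nM biotin-H3K9 peptide and 20 µM SAM. Monomethyl-H3K9 detected by AlphaScreen using anti-H3K9me1 antibody.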
Tau fibril ThT – inhibitors of human tau fibril formation, thioflavin T binding; P10636; recombinant tau K18 P301L (four-repeat tau fragment), heparin-induced fibrillization, ThT fluorescence; Potency, µM (series often up to 57.4 µM), for inactives: at the top dose activity, negative = inhibition, most hits filed as inhibitors; actives 2.1% (n = 270,000); AID 1460; note: potency is the fitted concentration of half-maximal effect; nearly all actives have a fitted effect of over 55% in size
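In this qHTS, human K18 P301L tau is incubated with compound and heparin for 6 hr at 37 C, and Thioflavin T fluorescence then reports fibril load.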
* hit, by the source's call; [ ] = dose if it differs, or a comment. A selection: hits, their analogues and other compounds. The true share with any hit is near 11%. Unless noted, calls come from the whole dose curve; as a rule, active = well fitted curve in the direction sought with a large enough effect; inconclusive = small, poorly fitted or top-dose-only effect, or another doubt; inactive = no such curve, though single readings can be large; an effect the other way counts as inactive or inconclusive. Unless noted, % is set by controls: 0 for no effect and ±100 for the full control effect.

Results for COc1ccc(/C=C2\SC(=O)N(CC(=O)Nc3cccnc3)C2=O)cc1OC ?
FBPA coupling cs: -2; Sfp inh: 45µM*; Tau fluor cs: -14%; Tau FP inhib: -5%; G9a inh: inconclusive; Tau fibril ThT: -15%

Results for COc1cc2oc(=O)c(CC(=O)NCCc3ccccc3)c(C)c2cc1Cl ?
Tau fluor cs: 2%; Tau FP inhib: -4%; G9a inh: -4%[59 µM]; Tau fibril ThT: 4%

Results for O=C1/C(=C\c2ccc([N+](=O)[O-])cc2)CCc2ccccc21 ?
FBPA coupling cs: 2; Sfp inh: 19%; Tau fluor cs: -14%; Tau FP inhib: -14%; G9a inh: 18%[59 µM]; Tau fibril ThT: inconclusive

How did Cc1ccc(NC(=O)Cn2c(=O)c(C(F)(F)F)nc3ccccc32)c(C)c1 do in these assays?
Tau fluor cs: 9%; Tau FP inhib: -5%; G9a inh: 7%[59 µM]; Tau fibril ThT: 10%

How did O=C(C1CCCN(S(=O)(=O)c2ccc(Br)s2)C1)N1CCN(c2ccccc2F)CC1 (centres undefined) do in these assays?
Tau fluor cs: -21%; Tau FP inhib: 5%; G9a inh: inconclusive; Tau fibril ThT: -13%

How did CCOC(=O)c1ccccc1NC(=O)Cn1ncc2c([nH]c3ccccc32)c1=O do in these assays?
Tau fluor cs: -8%; Tau FP inhib: -9%; G9a inh: -2%[59 µM]; Tau fibril ThT: -12%

How did COc1ccccc1NS(=O)(=O)c1cc(NC(=O)c2cccc(S(=O)(=O)N(C)C)c2)ccc1N1CCOCC1 do in these assays?
G9a inh: 18µM*

How did CN1/C(=C/C(=O)C2CC2)C(C)(C)c2ccccc21 do in these assays?
FBPA coupling cs: 0; Sfp inh: 11%; Tau fluor cs: 6%; Tau FP inhib: 6%; G9a inh: 1%; Tau fibril ThT: -6%

How did Cc1ccc2nc(C)c(C(=O)N/N=C/c3ccc(N4CCOCC4)cc3)cc2c1 do in these assays?
FBPA coupling cs: -1; Sfp inh: 15%; Tau fluor cs: -5%; Tau FP inhib: 3%; G9a inh: 0%[59 µM]; Tau fibril ThT: inconclusive

How did CCc1ccc(C2Sc3ccccc3NC3=C2C(=O)c2ccccc23)cc1 (centres undefined) do in these assays?
Tau fluor cs: 2.5µM*[quencher]; Tau FP inhib: inconclusive; G9a inh: 10µM*; Tau fibril ThT: inconclusive

Results for Clc1ccc(CN2CCN(c3ncnc4scc(-c5cccs5)c34)CC2)cc1 ?
FBPA coupling cs: -3; Sfp inh: -13%; Tau fluor cs: -25%; Tau FP inhib: -20%; G9a inh: 32µM*; Tau fibril ThT: -24%

How did CCCCNS(=O)(=O)c1ccc2nc(SCC(=O)c3ccc(C#N)cc3)[nH]c2c1 do in these assays?
FBPA coupling cs: -1; Sfp inh: -9%; Tau fluor cs: -23%; Tau FP inhib: inconclusive; G9a inh: 32µM*; Tau fibril ThT: inconclusive

Results for CC1=NN(c2ccccc2)C(=O)/C1=C\C=C1\N(C)c2ccccc2C1(C)C ?
FBPA coupling cs: -5; Sfp inh: -7%; Tau fluor cs: inconclusive; Tau FP inhib: 1%; G9a inh: 14µM*; Tau fibril ThT: 1.6µM*

How did COC(c1ccc(Cl)cc1)(c1ccc(Cl)cc1)C(Oc1nc(C)cc(C)n1)C(=O)O (centres undefined) do in these assays?
FBPA coupling cs: 2; Sfp inh: 20%; G9a inh: 2%

Results for Cc1ccccc1N1CCN(Cc2ccc(Br)o2)CC1 ?
FBPA coupling cs: -1; Sfp inh: -21%; G9a inh: 10µM*

Results for CC1(C)CC(=O)c2sc(NC(=O)c3ccc4ncsc4c3)nc2C1 ?
FBPA coupling cs: 3; Sfp inh: 50µM*; Tau fluor cs: 2%; Tau FP inhib: 1%; G9a inh: inconclusive; Tau fibril ThT: -1%

Results for O=C(N(c1ccccc1)c1ccccc1)N(c1ccccc1)c1ccccc1 ?
FBPA coupling cs: 7; Sfp inh: -21%; Tau fluor cs: -10%; Tau FP inhib: 5%; Tau fibril ThT: -17%

How did COc1ccc(/C=C/C(=O)NC(=S)NNC(=O)c2cnccn2)cc1 do in these assays?
FBPA coupling cs: 3; Sfp inh: 19%; Tau fluor cs: inconclusive; Tau FP inhib: -6%; G9a inh: -17%

Results for COc1ccc(OC)c(NC(=O)CSc2nccn2Cc2ccco2)c1 ?
Sfp inh: 13%; G9a inh: 50µM*

How did Cc1cccc(OCc2n[nH]c(=S)n2Cc2ccccc2)c1 do in these assays?
FBPA coupling cs: 2; Sfp inh: 11%; Tau fluor cs: -12%; Tau FP inhib: -5%; G9a inh: 18µM*; Tau fibril ThT: -13%

Results for COc1ccc2c(c1)C(=O)C(=O)N2CC1COc2ccccc2O1 (centres undefined) ?
FBPA coupling cs: -13; Sfp inh: 1%; G9a inh: 50µM*

What do the screens show for `OC(CNCc1ccco1)Cn1c2ccccc2c2ccccc21` (centres undefined)?
FBPA coupling cs: 0; Sfp inh: 7%; Tau fluor cs: -12%; Tau FP inhib: -6%; G9a inh: 50µM*; Tau fibril ThT: -6%

Results for COc1cc2c(cc1CN1CCN(C(=O)c3cc(OC)c(OC)c(OC)c3)CC1)OCO2 ?
FBPA coupling cs: 1; Sfp inh: -14%; G9a inh: 11µM*

Results for CCOC(=O)c1cccc(NC(=O)N2CCC(CN3CCc4ccccc4C3)CC2)c1 ?
Tau fluor cs: -6%; Tau FP inhib: 1%; G9a inh: -6%[59 µM]; Tau fibril ThT: -5%

What do the screens show for `Cc1cc(=O)[nH]c(NCc2ccc(Cl)cc2)n1`?
FBPA coupling cs: 1; Sfp inh: 22%; G9a inh: 13%

How did CCOc1ccccc1NC(=O)CSc1ncc2c(n1)-c1ccccc1N(CC)S2(=O)=O do in these assays?
Tau fluor cs: -28%; Tau FP inhib: -7%; G9a inh: -2%[59 µM]; Tau fibril ThT: 11%

Results for CC1CCCCC12NC(=O)N(CC(=O)OCC(=O)NC(=O)c1ccccc1)C2=O (centres undefined) ?
G9a inh: -6%[12.7 µM]

From PubChem
